Test [1] concerns the target Tyrosine-protein kinase SYK (Homo sapiens) (UniProt P43405). As to conditions: at 1 µM.
For test [2], the target named is T1, Tyrosine-protein kinase Tec (Homo sapiens) (UniProt P42680).
T1 sequence (whole entry): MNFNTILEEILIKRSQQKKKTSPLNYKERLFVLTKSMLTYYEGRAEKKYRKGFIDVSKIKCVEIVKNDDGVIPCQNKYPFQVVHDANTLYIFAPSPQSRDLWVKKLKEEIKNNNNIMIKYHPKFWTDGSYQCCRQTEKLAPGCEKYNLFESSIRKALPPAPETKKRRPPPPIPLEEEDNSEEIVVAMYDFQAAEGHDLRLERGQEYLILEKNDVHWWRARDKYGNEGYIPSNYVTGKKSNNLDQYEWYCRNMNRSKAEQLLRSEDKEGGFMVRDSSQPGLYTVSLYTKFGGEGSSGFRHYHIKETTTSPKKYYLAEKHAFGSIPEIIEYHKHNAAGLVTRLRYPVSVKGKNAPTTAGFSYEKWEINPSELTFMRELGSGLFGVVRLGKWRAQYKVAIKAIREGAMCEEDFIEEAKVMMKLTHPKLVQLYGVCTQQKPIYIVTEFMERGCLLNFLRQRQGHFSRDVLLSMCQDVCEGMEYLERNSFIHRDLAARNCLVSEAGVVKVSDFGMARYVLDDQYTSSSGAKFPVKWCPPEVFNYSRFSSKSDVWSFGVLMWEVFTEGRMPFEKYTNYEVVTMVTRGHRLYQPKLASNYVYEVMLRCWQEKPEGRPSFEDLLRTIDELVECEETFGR
As to conditions: at 0.1 µM.

For test [3], the target named is T1, Tyrosine-protein kinase Tec (Homo sapiens). As to conditions: at 1 µM.
Test [4] deals with Angiopoietin-1 receptor (Homo sapiens) (UniProt Q02763). As to conditions: at 0.1 µM.
For test [5] the target is unchanged. The following applies: at 1 µM.
Test [6] addresses T2, Non-receptor tyrosine-protein kinase TNK1 (Homo sapiens) (UniProt Q13470).
T2 sequence (whole entry): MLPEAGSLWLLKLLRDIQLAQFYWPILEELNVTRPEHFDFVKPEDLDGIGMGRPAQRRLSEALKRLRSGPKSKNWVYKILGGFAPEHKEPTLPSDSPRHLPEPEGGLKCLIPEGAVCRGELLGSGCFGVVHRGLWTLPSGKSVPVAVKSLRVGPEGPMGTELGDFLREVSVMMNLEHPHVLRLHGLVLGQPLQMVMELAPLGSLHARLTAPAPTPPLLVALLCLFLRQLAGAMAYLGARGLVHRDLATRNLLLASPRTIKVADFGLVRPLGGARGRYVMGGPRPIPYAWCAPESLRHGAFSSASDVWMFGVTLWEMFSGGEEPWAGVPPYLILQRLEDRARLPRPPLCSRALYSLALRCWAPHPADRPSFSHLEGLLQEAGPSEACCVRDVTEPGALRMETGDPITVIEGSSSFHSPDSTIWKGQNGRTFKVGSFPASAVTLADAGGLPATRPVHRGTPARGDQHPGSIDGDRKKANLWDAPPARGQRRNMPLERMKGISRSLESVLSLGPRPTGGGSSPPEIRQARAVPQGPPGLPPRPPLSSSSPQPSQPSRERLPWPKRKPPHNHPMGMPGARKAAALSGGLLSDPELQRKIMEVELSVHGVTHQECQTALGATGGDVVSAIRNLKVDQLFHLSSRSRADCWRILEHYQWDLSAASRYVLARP
As to conditions: at 0.1 µM.

The target of test [7] is T2, Non-receptor tyrosine-protein kinase TNK1 (Homo sapiens). The following applies: at 1 µM.
Test [8] addresses Activated CDC42 kinase 1 (Homo sapiens) (UniProt Q07912). As to conditions: at 0.1 µM.
Test [9] has the same target. The following applies: at 1 µM.
The target in test [10] is High affinity nerve growth factor receptor (Homo sapiens) (UniProt P04629). The following applies: at 0.1 µM.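 Note: each value is a mean of replicate percent inhibition readings against TRKA kinase.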
High affinity nerve growth factor receptor (Homo sapiens), sequence (P04629 33-796 limits assumed): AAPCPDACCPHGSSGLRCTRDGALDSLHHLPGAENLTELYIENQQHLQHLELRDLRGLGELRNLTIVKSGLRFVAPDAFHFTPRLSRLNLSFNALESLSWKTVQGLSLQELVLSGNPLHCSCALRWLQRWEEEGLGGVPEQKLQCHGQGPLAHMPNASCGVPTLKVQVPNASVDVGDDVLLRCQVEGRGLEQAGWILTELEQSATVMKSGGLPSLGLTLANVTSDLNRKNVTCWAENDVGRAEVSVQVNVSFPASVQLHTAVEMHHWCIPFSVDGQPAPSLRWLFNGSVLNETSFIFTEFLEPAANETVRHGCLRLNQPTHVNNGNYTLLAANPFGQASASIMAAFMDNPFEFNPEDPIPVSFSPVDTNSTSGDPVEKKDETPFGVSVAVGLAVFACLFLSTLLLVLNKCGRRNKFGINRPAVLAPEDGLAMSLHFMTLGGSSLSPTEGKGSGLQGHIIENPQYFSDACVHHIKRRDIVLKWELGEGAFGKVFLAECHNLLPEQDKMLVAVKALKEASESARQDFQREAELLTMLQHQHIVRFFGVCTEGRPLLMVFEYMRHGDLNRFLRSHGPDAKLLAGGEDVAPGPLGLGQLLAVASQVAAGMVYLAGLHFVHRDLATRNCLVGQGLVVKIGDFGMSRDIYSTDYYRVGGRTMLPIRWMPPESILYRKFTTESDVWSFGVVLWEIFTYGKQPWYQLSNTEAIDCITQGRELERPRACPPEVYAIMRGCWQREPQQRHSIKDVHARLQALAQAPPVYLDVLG

Activated CDC42 kinase 1 (Homo sapiens), sequence (Q07912 whole entry, looked up): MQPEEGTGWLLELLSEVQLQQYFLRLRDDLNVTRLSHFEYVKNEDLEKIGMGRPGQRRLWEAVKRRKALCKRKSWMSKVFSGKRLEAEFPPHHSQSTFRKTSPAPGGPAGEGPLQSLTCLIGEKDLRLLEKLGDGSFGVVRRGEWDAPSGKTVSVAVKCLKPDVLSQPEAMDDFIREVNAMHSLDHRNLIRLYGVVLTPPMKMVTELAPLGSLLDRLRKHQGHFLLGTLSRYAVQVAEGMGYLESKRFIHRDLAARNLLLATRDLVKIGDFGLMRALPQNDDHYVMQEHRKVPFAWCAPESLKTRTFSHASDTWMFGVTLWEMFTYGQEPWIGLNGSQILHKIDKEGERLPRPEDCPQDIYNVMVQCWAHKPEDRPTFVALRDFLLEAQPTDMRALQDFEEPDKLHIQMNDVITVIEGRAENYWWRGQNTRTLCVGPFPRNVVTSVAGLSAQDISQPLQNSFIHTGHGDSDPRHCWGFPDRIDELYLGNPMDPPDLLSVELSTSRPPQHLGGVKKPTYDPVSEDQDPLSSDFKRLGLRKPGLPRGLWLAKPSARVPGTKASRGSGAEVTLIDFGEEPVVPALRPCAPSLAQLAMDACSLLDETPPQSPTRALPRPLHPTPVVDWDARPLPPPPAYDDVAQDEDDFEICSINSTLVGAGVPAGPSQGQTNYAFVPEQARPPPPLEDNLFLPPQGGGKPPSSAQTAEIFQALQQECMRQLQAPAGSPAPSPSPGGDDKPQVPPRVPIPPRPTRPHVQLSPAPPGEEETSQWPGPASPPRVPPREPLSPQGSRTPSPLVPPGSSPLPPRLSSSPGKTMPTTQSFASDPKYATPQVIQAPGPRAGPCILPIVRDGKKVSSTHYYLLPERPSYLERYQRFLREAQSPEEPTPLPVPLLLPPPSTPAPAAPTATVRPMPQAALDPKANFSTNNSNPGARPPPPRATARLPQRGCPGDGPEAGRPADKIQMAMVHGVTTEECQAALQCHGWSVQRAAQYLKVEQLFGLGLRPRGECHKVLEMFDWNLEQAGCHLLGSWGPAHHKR
Angiopoietin-1 receptor (Homo sapiens), sequence (Q02763 whole entry): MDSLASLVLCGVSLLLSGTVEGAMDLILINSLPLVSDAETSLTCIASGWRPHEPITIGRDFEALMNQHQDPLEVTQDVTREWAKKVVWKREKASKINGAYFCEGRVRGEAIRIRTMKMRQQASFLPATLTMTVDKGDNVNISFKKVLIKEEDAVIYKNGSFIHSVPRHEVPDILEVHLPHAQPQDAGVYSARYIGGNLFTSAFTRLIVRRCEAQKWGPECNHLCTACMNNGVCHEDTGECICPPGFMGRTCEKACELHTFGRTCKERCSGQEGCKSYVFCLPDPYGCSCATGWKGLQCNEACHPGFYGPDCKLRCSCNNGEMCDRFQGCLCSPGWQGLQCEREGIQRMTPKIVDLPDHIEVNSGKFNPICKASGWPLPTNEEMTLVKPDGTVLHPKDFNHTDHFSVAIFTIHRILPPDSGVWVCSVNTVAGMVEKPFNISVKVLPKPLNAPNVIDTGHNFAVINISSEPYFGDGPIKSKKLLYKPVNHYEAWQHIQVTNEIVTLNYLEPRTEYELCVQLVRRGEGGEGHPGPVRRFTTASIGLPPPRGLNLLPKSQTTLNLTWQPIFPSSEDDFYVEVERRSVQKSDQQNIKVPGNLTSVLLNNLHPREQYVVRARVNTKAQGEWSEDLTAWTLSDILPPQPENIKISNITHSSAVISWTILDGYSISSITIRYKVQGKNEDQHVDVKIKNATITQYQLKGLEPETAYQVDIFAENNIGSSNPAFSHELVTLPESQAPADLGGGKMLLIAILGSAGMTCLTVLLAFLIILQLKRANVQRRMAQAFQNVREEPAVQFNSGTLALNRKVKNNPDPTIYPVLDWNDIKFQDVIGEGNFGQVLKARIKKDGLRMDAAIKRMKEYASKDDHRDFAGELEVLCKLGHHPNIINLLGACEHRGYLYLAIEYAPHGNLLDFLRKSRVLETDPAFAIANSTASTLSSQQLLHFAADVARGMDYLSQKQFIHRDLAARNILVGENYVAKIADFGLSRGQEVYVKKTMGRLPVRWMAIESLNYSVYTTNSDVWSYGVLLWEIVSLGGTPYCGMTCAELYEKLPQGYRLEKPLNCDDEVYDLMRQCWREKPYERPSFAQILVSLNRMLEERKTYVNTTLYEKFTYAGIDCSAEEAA

What is called inhibition is the drop in the measured response relative to a control, in per cent. `COc1cc(Nc2nccc(Nc3ccc4c(C)n[nH]c4c3)n2)cc(OC)c1OC`: the inhibition in test [1] stood at 42.8%; in test [2], 23.6%; in test [3], 63.1%; in [4] it was 8.4%; in [5], 49.8%; in test [6], 43%. In addition, the inhibition in [7] is 77.3%; in test [8], 10.1%; in test [9], 52.9%; in [10], 12.2%.

Regarding `COc1ccc(-c2nn3ncccc3c2-c2ccnc(Nc3ccc4c(c3)OCCO4)n2)cc1`, the inhibition in test [1] is -0.41%; in [2], 1.33%; in [3] it was 11.9%; in test [4], 8.07%; in test [5], 45.9%; in [6], 6.95%. For the same molecule, the inhibition in test [7] is 51.1%; in test [8], -0.12%; in test [9] it was 3.47%; in test [10] it was 0.04%.

`N#Cc1c(NC(=O)c2ccc(F)cc2)sc2c1CCCC2`: the inhibition in [1] is -0.64%; in [2], 1.75%; in [3] it was 1.25%; in [4] it was 1.49%; in test [5], 2.44%; in [6], -1.86%. Also, the inhibition in test [7] was found to be 2.53%; in test [8], 0.23%; in test [9], 0.89%; in test [10] it was 0.08%.

Turning to `CCNC(=O)O[C@H]1CN[C@H](C#Cc2cc3ncnc(Nc4ccc(OCc5cccc(F)c5)c(Cl)c4)c3s2)C1`, the inhibition in [1] was 0.53%; in test [2], 4.9%; in test [3], 5.79%; in test [4], 1.23%; in [5], 3.88%; in test [6], 3.2%. Moreover, the inhibition was 10.3% in test [7], 1.33% in [8], 1.05% in [9] and 4.7% in test [10].

For the molecule `NS(=O)(=O)c1ccc(N/N=C2\C(=O)Nc3ccc4ncccc4c32)cc1`, the inhibition in [1] stood at 22.4%; in test [2], 8.53%; in test [3], 38.3%; in [4], 5.02%; in test [5], 11.5%; in test [6], 14.6%. Besides, the inhibition in [7] was 56.8%; in [8], 1.85%; in test [9] it was 8.38%; in [10] it was 6.88%.

`Fc1ccc(-c2nn3ncccc3c2-c2ccnc(Nc3ccc4c(c3)OCCO4)n2)cc1`: the inhibition was -3.1% in test [1]; 11.3% in test [2]; 45.3% in test [3]; 6.26% in test [4]; 23.4% in test [5]; 8.48% in [6]. Besides, the inhibition in [7] was determined as 30.4%; in [8], 1.35%; in [9], 13%; in [10], 2.82%.

`[O-][S+]1CCN(Cc2ccc(-c3ccc4ncnc(Nc5ccc(OCc6cccc(F)c6)c(Cl)c5)c4c3)o2)CC1`: the inhibition in [1] is 0.31%; in [2], 2.12%; in test [3], 4.55%; in [4], 3.66%; in test [5], 5.42%; in test [6], 2.94%. Also, the inhibition worked out at 11.7% in [7], 1.61% in [8], 1.32% in test [9] and 3.52% in [10].

In the case of `COC(=O)c1sc(-n2cnc3cc(OC)c(OC)cc32)cc1OCc1ccccc1C(F)(F)F`, the inhibition was found to be 1.09% in test [1]; 3.18% in [2]; 6.98% in test [3]; 4.13% in test [4]; 14.3% in test [5]; 8.49% in [6]. For the same molecule, the inhibition in test [7] came out at 4.49%; in test [8], 0.92%; in test [9] it was 5.56%; in test [10] it was 3.76%.

For `COc1cc(N2CCN(C(C)C)CC2)ccc1Nc1nc(Nc2ccc(F)cc2C(N)=O)c2cc[nH]c2n1`, the inhibition in [1] came to 35.9%; in test [2], 6.32%; in test [3], 3.59%; in test [4], 4.35%; in test [5], 3.7%; in test [6], 34.7%. Also, the inhibition was 74.1% in [7], 10.8% in test [8], 61.7% in test [9] and -1.19% in test [10].

`CN1CCC(n2cnc(-c3ccc(F)cc3)c2-c2ccnc(Nc3ccccc3)n2)CC1`: the inhibition was 0.18% in test [1]; 3.59% in [2]; 3.4% in test [3]; 2.95% in [4]; 4.52% in test [5]; -0.22% in test [6]. The inhibition was 7.4% in [7], 0.74% in test [8], 2.45% in test [9] and -0.03% in test [10].

In the case of `CS(=O)(=O)CCNCc1coc(-c2ccc3ncnc(Nc4ccc(OCc5ccccc5)cc4)c3c2)c1`, the inhibition was 3.66% in test [1]; 4.07% in test [2]; 6.39% in test [3]; 3.15% in test [4]; 4.19% in [5]; 4.53% in [6]. The inhibition in test [7] was 7.58%; in test [8] it was 1.22%; in test [9] it was 2.21%; in test [10] it was 1.72%.

For the molecule `Fc1ccc(-c2cc(-c3c[nH]nc3-c3ccccn3)ccn2)cc1`, the inhibition was -0.94% in [1]; 3.71% in [2]; 3.67% in [3]; 2.32% in test [4]; 2.49% in test [5]; 3.71% in test [6]. Further, the inhibition in test [7] came out at 17.8%; in test [8], 2.51%; in test [9] it was 1.26%; in [10], 2.16%.

Consider `COc1ccc2[nH]c3c4[nH]c5ccc(OC)cc5c4c4c(c3c2c1)C(=O)NC4=O`, for which the inhibition worked out at 10.5% in [1]; 6.89% in test [2]; 31% in test [3]; 1.36% in test [4]; 5% in test [5]; 63.6% in [6]. Also, the inhibition was 89% in test [7], 5.57% in test [8], 16% in test [9] and 3.47% in test [10].

Regarding `N#Cc1c(NC(=O)CN2CCOCC2)sc2c1CCCC2`, the inhibition is -1.53% in [1]; 3.74% in [2]; 7.22% in test [3]; 2.61% in [4]; 4.26% in [5]; 3.32% in [6]. The inhibition in [7] is 8.64%; in [8], 1.58%; in test [9], 3.21%; in [10], 3.46%.

`CCN(CC)S(=O)(=O)c1ccc(OC)c(Nc2ncc(-c3ccccc3)o2)c1`: the inhibition in [1] is -0.04%; in [2] it was 2.99%; in test [3] it was 11.9%; in [4], 4.38%; in test [5], 14%; in [6] it was 15.6%. The inhibition in [7] is 72.1%; in test [8], -0.01%; in test [9] it was 1.62%; in test [10], 4.25%.

For the molecule `Cc1cccc(Nc2ncc(-c3ccccc3)o2)c1`, the inhibition in test [1] was found to be 2.98%; in [2], 6.33%; in [3] it was 4.84%; in test [4], 5.06%; in test [5], 4.9%; in test [6], 1.78%. Besides, the inhibition in test [7] stood at 4.17%; in test [8], 1.1%; in test [9], 3.4%; in [10] it was 0.19%.

The values are drawn from ChEMBL document CHEMBL1961873, “Compounds: GSK PKIS; Assays: Nanosyn kinase panel” (2012).
